Molecules are shown by their SMILES. Calls of active or inactive are those of the source. The calls were made as follows: active = hit-call score of the fitted dose curve at least 0.9, where 1 is the maximum; inactive = score below 0.9.

Read-out in this experiment: Macrophage colony-stimulating factor (MCSF), CSF1 (gene 1435)
The experiment in a line: BSK_LPS_MCSF: BioMAP Diversity Plus: LPS Assay for Macrophage colony-stimulating factor (MCSF) Biomarker Activity (AID 2283083). The following applies: primary human HUVEC with PBMC; actives raise or lower the signal. On the procedure: BSK_LPS is a cell-based, multiplexed-readout assay that uses umbilical vein endothelium and peripheral blood mononuclear cells, a human vascular primary cell co-culture, with measurements taken at 24 hours after chemical dosing in a 96-well plate.BSK_LPS_MCSF is an assay component measured in the BSK_LPS assay. It measures M-CSF antibody related to regulation of gene expression using ELISA technology.Data from the assay component BSK_LPS_MCSF was analyzed into 1 assay endpoint. This assay endpoint, BSK_LPS_MCSF, was analyzed with bidirectional fitting relative to DMSO as the negative control and baseline of activity. Using a type of binding reporter, gain or loss-of-signal activity can be used to understand changes in the signaling as they relate to the gene CSF1. Furthermore, this assay endpoint can be referred to as a primary readout, because this assay has produced multiple assay endpoints where this one serves a signaling function. To generalize the intended target to other relatable targets, this assay endpoint is annotated to the cytokine intended target family, where the subfamily is colony stimulating factor.
The levels of cell surface (or secreted, indicated by the prefix "s") biomarker endpoints were measured by ELISA. Overt cytotoxicity to cells in confluent adherent cultures (all systems other than the BT system) was assessed by measuring total protein levels using sulforhodamine B (SRB) staining in parallel cultures at the time of biomarker measurements, indicated as SRB endpoints. For proliferation assays for adherent cell types, individual cell types are cultured at sub-confluence and relative cell numbers quantified by SRB staining at time points optimized for each system (48 h: 3C and CASM3C systems; 72 h: BT and HDF3CGF systems; 96 h: SAg system). SRB was performed by staining cells with 0.1% SRB after fixation with 10% TCA and reading wells at 560 nm.Viability and proliferation of PBMC (T cells) was quantified by Alamar Blue reduction for the SAg and BT systems. For PBMC viability (referred to as PBMC Cytotoxicity within the assay endpoint names), cells were plated (75,000/well in a 96-well plate) and then chemical samples added for 1 h before addition of activators, SEB and TSST-1 (20 ng/mL final concentration each). Cells were incubated for 90 h. Then, Alamar Blue (20 uL/well) (Invitrogen, Cat DAL1100) was added for 6 h, and the plates were read with a fluorescence microplate reader at 546/580 nm (excitation/emission). For PBMC proliferation, cells were plated and activated as above but incubated for only 16 h prior to addition of Alamar Blue. Plates were read after 6 h.
On to `O=C=NC1CCC(CC2CCC(N=C=O)CC2)CC1` (stereo not given), for which the outcome was inactive.

`CC(=O)O[C@]1(C(C)=O)CC[C@H]2[C@@H]3C[C@H](C)C4=CC(=O)CC[C@]4(C)[C@H]3CC[C@@]21C`: the result was inactive.

`CC1COc2ccccc2N1C(=O)C(Cl)Cl` (stereo not given): the AC50 is 8.01 µM (active).

On to `CC(=O)Nc1ccccc1O`, for which the outcome was inactive.

`CC(=O)/C=C/C1=C(C)CCCC1(C)C`: the result was inactive.

As to `CCCCCCCCC=O`, the outcome was inactive.

For `Cc1ccc(O)c(C(C)(C)C)c1`, the AC50 was 36.9 µM (active).

Consider `Cc1cc(C2(c3cc(C)c(O)cc3C)OS(=O)(=O)c3ccccc32)c(C)cc1O`, for which the result was inactive.

Turning to `CC[Si](OC(C)=O)(OC(C)=O)OC(C)=O`, the outcome was inactive.

As for `Cc1ccc(Nc2ccc(O)c3c2C(=O)c2ccccc2C3=O)cc1`, the result was inactive.

As to `BrC1CCC(Br)C(Br)CCC(Br)C(Br)CCC1Br` (stereo not given), the AC50 is 4.67 µM (active).

With `CCCCC(CC)COC(=O)/C=C\C(=O)OCC(CC)CCCC` (stereo not given), the result was inactive.

Turning to `O=C1OC2(c3cc(Br)c(O)c(Br)c3Oc3c2cc(Br)c(O)c3Br)c2c(Cl)c(Cl)c(Cl)c(Cl)c21`, the AC50 was 5.42 µM (active).

On to `CC(C)c1ccc(C(C)C)cc1`, for which the result was inactive.

As for `COC(=O)c1ccc(C)cc1`, the outcome was inactive.

For the molecule `NCCNCCN`, the result was inactive.

`CCC(=O)OCc1ccccc1`: the result was inactive.

Consider `O=C(O)c1ccc([N+](=O)[O-])cc1`, for which the outcome was inactive.

For `CCCCC/C=C/C=C/C=O`, the AC50 was 33.2 µM (active).

For `OC1OC[C@@H](O)[C@H](O)[C@H]1O` (stereo not given in full), the result was inactive.

In the case of `CNC[C@H](O)c1cccc(O)c1`, the result was inactive.

Take `O=C1CCCCCCCCCCCCCCO1`: the outcome was inactive.

In the case of `O=P(c1ccccc1)(c1ccccc1)c1ccccc1`, the outcome was inactive.

With `c1ccc2c(c1)c1cccc3ccc4cccc2c4c31`, the outcome was inactive.

With `O=[N+]([O-])c1cc(C(F)(F)F)ccc1Cl`, the result was inactive.

For the molecule `CCCCC(CC)COCCC#N` (stereo not given), the result was inactive.

As to `CC(=O)[C@H]1CC[C@H]2[C@@H]3CC=C4C[C@@H](O)CC[C@]4(C)[C@H]3CC[C@]12C`, the outcome was inactive.

Consider `C=CCOC(=O)CCC1CCCCC1`, for which the outcome was inactive.

As to `CCn1c2ccccc2c2cc(N)ccc21`, the AC50 is 7.37 µM (active).

`COc1cc(C=O)ccc1OC(=O)C(C)C`: the outcome was inactive.

Turning to `CCCCCCCCCC=O`, the outcome was inactive.

As for `O=C(O)c1cn(-c2ccc(F)cc2)c2cc(N3CCNCC3)c(F)cc2c1=O`, the result was inactive.

As for `CCCCCCCCCCCCCCCCCC(=O)OCC(CC)CCCC` (stereo not given), the outcome was inactive.

For the molecule `Cc1ccc2n[nH]nc2c1`, the result was inactive.

Take `N#Cc1ccc(CC(=NNC(=O)Nc2ccc(OC(F)(F)F)cc2)c2cccc(C(F)(F)F)c2)cc1`: the outcome was inactive.

`C#C[C@]1(O)CC[C@H]2[C@@H]3CCC4=Cc5oncc5C[C@]4(C)[C@H]3CC[C@@]21C`: the result was inactive.

As for `c1ccc2sc(SN(C3CCCCC3)C3CCCCC3)nc2c1`, the AC50 was 5.57 µM (active).

On to `CC(=O)OCCC(C)CC(C)(C)C` (stereo not given), for which the result was inactive.

Regarding `C[C@H]1C[C@@H]2[C@H]([C@@H](O)C[C@@]3(C)[C@H]2CC[C@]3(O)C(=O)CO)[C@@]2(C)C=CC(=O)C=C12`, the outcome was inactive.

In the case of `CCc1c(C)cc(N)c(CC)c1N`, the outcome was inactive.

These data come from PubChem BioAssay (EPA / NIEHS).
